According to PubChem BioAssay (Tox21):
Several values for one entry are separate records, joined by “and”; a condition that tells them apart may be missing. Identical values can stand only once. Results filed as inconclusive are left out. Some compounds were tested as several samples or in several runs, with calls that do not always agree. Activity calls are given as the source filed them. Unless noted, the call rests on the fitted dose curve; in most records, active means well fitted curve in the direction sought with a large enough effect in the repeat runs; inconclusive means weak or mixed curves; inactive means no such curve, though single readings can be large; an effect the other way counts as inactive or inconclusive.

What was measured:
[1] = qHTS assay to identify small molecule agonists of the hypoxia (HIF-1) signaling pathway (AID 1224846; active means well fitted activation curve with a large enough effect in the signal ratio in the repeat runs, not every such curve was filed as active; the % refers to the signal ratio)
Summary of the method: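 Compounds from the Tox21 10K library, dissolved in DMSO, are tested for induction of a hypoxia response element–controlled beta-lactamase reporter in ME-180 cells. Exposure lasts 17 hrs at 37C after a 5 hr settling period, followed by CCF4-AM FRET substrate.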

[2] = qHTS assay to identify small molecule agonists of H2AX - cell viability counter screen (AID 1224847; calls by dose curve; further: top concentration of the series differs between compounds; nearly all actives have a fitted effect of over 30% in size)
Summary of the method: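 Wild-type CHO-K1 cells (10% FBS medium) were plated overnight at 37C, exposed to compounds at 15 concentrations for 3 hr at 37C (0.76% DMSO final), and viability was read as CellTiter-Glo luminescence after 30 min at room temperature.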

[3] = qHTS RealTime-Glo MT Cell Viability Assay in HepG2 cells - 24 hour (AID 1224867); further: nearly all actives have a fitted effect of over 50% in size; further: potency means the concentration at half of the fitted maximal effect
Summary of the method: (§1)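 Tox21 10K library screened in qHTS format on HepG2 cells carrying RealTime-Glo reagents. Compounds were added after a 5 h preincubation, and the luminescent signal from continuous culture was measured repeatedly during 40 h treatment.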

[4] = qHTS RealTime-Glo MT Cell Viability Assay in HEK293 cells - 32 hour (AID 1224868); further: nearly all actives have a fitted effect of over 50% in size; further: potency means the concentration at half of the fitted maximal effect
Summary of the method: (§2)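 Luminescence generated by NanoLuc from substrate produced by living HEK293 cells served as the viability signal. Each value reflects the reading at its stated time point during continuous 40 h compound exposure at 37 C.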

[5] = qHTS RealTime-Glo MT Cell Viability Assay in HepG2 cells - 40 hour (AID 1224870); further: nearly all actives have a fitted effect of over 50% in size; further: potency means the concentration at half of the fitted maximal effect
Summary of the method: (§3)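 HepG2 cells (600/well) mixed with RealTime-Glo MT reagent, settled 5 h at 37 C/5% CO2 before compound addition. Nonlytic NanoLuc luminescence from viable-cell prosubstrate reduction read repeatedly during 40 h treatment at 37 C.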

[6] = A CellTox Green Cytotoxicity Assay to monitor cytotoxicity in HEK293 cells - 40 hour (AID 1224871); further: nearly all actives have a fitted effect of over 45% in size; further: potency means the concentration at half of the fitted maximal effect
Summary of the method: (§4)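 Cells (HEK293, 600/well) and dye reagent are dispensed together. After 5 h at 37 C, 23 nL compound is pinned in. Plates stay at 37 C for 40 h with fluorescence read at 0h, 8h, 16h, 24h, 32h and 40h.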

[7] = qHTS RealTime-Glo MT Cell Viability Assay in HEK293 cells - 16 hour (AID 1224872); further: nearly all actives have a fitted effect of over 50% in size; further: potency means the concentration at half of the fitted maximal effect
Summary of the method: as §2

[8] = qHTS RealTime-Glo MT Cell Viability Assay in HEK293 cells - 40 hour (AID 1224874); conditions: RealTime-Glo luminescence; max response: stronger effect = lower value; further: nearly all actives have a fitted effect of over 50% in size; further: potency means the concentration at half of the fitted maximal effect
Summary of the method: (§5)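 Real-time viability in HEK293: signal arises when living cells convert a prosubstrate for NanoLuc in the medium, so luminescence tracks viable cell number. Compound (23 nL, DMSO) added 5 h post-seeding; kinetic reads at 0–40 h, 37 C.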

[9] = A CellTox Green Cytotoxicity Assay to monitor cytotoxicity in HEK293 cells - 24 hour (AID 1224875); further: nearly all actives have a fitted effect of over 45% in size
Summary of the method: as §4

[10] = A CellTox Green Cytotoxicity Assay to monitor cytotoxicity in HepG2 cells - 16 hour (AID 1224876); further: nearly all actives have a fitted effect of over 45% in size; further: potency means the concentration at half of the fitted maximal effect
Summary of the method: (§6)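 Cells and non-lytic dye reagent are dispensed together (600 HepG2 cells/well) and incubated 5 h before DMSO compound transfer. Kinetic fluorescence is then recorded in the same wells during 40 h at 37 C.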

[11] = qHTS RealTime-Glo MT Cell Viability Assay in HepG2 cells - 32 hour (AID 1224877); further: nearly all actives have a fitted effect of over 55% in size; further: potency means the concentration at half of the fitted maximal effect
Summary of the method: as §1

[12] = A CellTox Green Cytotoxicity Assay to monitor cytotoxicity in HepG2 cells - 24 hour (AID 1224878); further: nearly all actives have a fitted effect of over 45% in size; further: potency means the concentration at half of the fitted maximal effect
Summary of the method: as §6

[13] = A CellTox Green Cytotoxicity Assay to monitor cytotoxicity in HepG2 cells - 40 hour (AID 1224879); further: nearly all actives have a fitted effect of over 40% in size; further: potency means the concentration at half of the fitted maximal effect
Summary of the method: as §6

[14] = qHTS RealTime-Glo MT Cell Viability Assay in HEK293 cells - 0 hour (AID 1224880)
Summary of the method: as §5

[15] = A CellTox Green Cytotoxicity Assay to monitor cytotoxicity in HEK293 cells - 32 hour (AID 1224881); further: nearly all actives have a fitted effect of over 40% in size
Summary of the method: as §4

[16] = qHTS assay to identify small molecule agonists of H2AX (AID 1224845; active means well fitted activation curve with a large enough effect in the signal ratio in the repeat runs, not every such curve was filed as active; the % refers to the signal ratio; further: potency means the concentration at half of the fitted maximal effect)
Summary of the method: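 Wild-type CHO-K1 cells, plated overnight, exposed 3hr at 37C to 15 concentrations (0.76% DMSO final). Lysed, then HTRF anti-pH2AX (S139) cryptate and anti-H2AX-d2 antibodies, 24 hr room temperature; 665/620 nm emission read.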

[17] = qHTS assay to identify small molecule antagonists of the estrogen related receptor (ERR) signaling pathway from Tox21 library (AID 1224848); further: nearly all actives have a fitted effect of over 50% in size; further: potency means the concentration at half of the fitted maximal effect
Summary of the method: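 Quantitative high-throughput format: ERR reporter cells (2,000/well) pre-incubated 6 h, treated 18 h at 37 C with compounds in DMSO alongside positive and negative controls, then read by ONE-Glo luminescence.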

[18] = qHTS assay to identify small molecule agonists of the estrogen related receptor (ERR) signaling pathway from Tox21 library (AID 1224849; calls by dose curve; further: nearly all actives have a fitted effect of over 15% in size); conditions: ERR reporter cell line, ONE-Glo luciferase, 18 h
Summary of the method: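 Cells carrying the ERR reporter were plated and allowed to settle for 6 h, exposed to library compounds for 18 h at 37 C, then lysed with ONE-Glo and luminescence measured.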

[19] = A CellTox Green Cytotoxicity Assay to monitor cytotoxicity in HEK293 cells - 0 hour (AID 1224869); further: nearly all actives have a fitted effect of over 50% in size
Summary of the method: as §4

[20] = qHTS RealTime-Glo MT Cell Viability Assay in HepG2 cells - 8 hour (AID 1224873); further: nearly all actives have a fitted effect of over 55% in size; further: potency means the concentration at half of the fitted maximal effect
Summary of the method: as §3
On the % scale 0 is the no-effect control and ±100 the full control effect.

C=CCSSCC=C
inactive: outcome [1] | Potency [2] | Potency [3] | Potency [4] | Potency [5] | Potency [6] | Potency [7] | max response [8] 1.18% | Potency [9] | Potency [10] | Potency [11] | Potency [12] | Potency [13] | outcome [14] | Potency [15]

CC(C)c1ccc(NC(=O)N(C)C)cc1
active: activity change, positive = activation ([18]; at 92.4 µM (top of the series)) 33.4%
inactive: Potency [16] | Potency [17] | Potency [3] | Potency [4] | Potency [19] | Potency [5] | Potency [6] | Potency [7] | Potency [20] | Potency [9] | Potency [10] | Potency [11] | Potency [13] | outcome [14] | Potency [15]

COCc1cnc(C2=NC(C)(C(C)C)C(=O)N2)c(C(=O)O)c1 (stereo not given)
inactive: Potency [16] | Potency [4] | Potency [19] | Potency [5] | Potency [6] | Potency [7] | max response [8] 9.64% | Potency [10] | Potency [11] | Potency [12] | Potency [13] | outcome [14] | Potency [15]

C[C@@H]1C[C@@H]([C@H](O)CC2CC(=O)NC(=O)C2)C(=O)[C@@H](C)C1
active: Potency [17] 682 nM and 545 nM and 750 nM | Potency [4] 387 nM and 219 nM and 169 nM | Potency [8] 387 nM and 245 nM and 169 nM
inactive and 19.5 µM (active): Potency [6]
inactive: outcome [1] | Potency [2] | activity change, positive = activation ([18]; at 42.5 µM (top of the series)) -64.4% | activity change, positive = activation ([18]; at 92.4 µM (top of the series)) -74.2% and -68.3% | Potency [3] | Potency [19] | Potency [5] | Potency [20] | Potency [9] | Potency [10] | Potency [11] | Potency [12] | Potency [13] | outcome [14] | Potency [15]

CC(=O)NNc1ccccc1
inactive: outcome [1] | Potency [2] | activity change, positive = activation ([18]; at 92.4 µM (top of the series)) -40.3% | Potency [3] | Potency [4] | Potency [19] | Potency [5] | Potency [6] | Potency [7] | Potency [20] | max response [8] 2.64% | Potency [10] | Potency [11] | Potency [12] | Potency [13] | outcome [14] | Potency [15]
active: Potency [17] 4.82 µM

CC(C)CCCCCCCOC(=O)c1ccccc1C(=O)OCCCCCCCC(C)C
inactive: Potency [16] | Potency [17] | activity change, positive = activation ([18]; at 92.4 µM (top of the series)) 0.464% | Potency [3] | Potency [4] | Potency [19] | Potency [5] | Potency [6] | Potency [7] | Potency [20] | max response [8] 11.2% | Potency [9] | Potency [10] | Potency [11] | Potency [12] | Potency [13] | outcome [14]

CCCCC(CC)CO[N+](=O)[O-] (stereo not given)
inactive: Potency [16] | Potency [2] | Potency [19] | Potency [5] | Potency [6] | Potency [7] | Potency [20] | max response [8] -1.82% | Potency [9] | Potency [10] | Potency [11] | Potency [12] | Potency [13] | outcome [14] | Potency [15]

O=[N+]([O-])/C=C/c1ccccc1
inactive: activity change, positive = activation ([18]; at 92.4 µM (top of the series)) -76.3% and -54.1% | Potency [19] | Potency [9] | outcome [14]
active: Potency [16] 20.1 µM | Potency [17] 22 µM | Potency [3] 44.4 µM and 19.5 µM | Potency [4] 7.03 µM and 13.8 µM | Potency [5] 19.8 µM and 13.8 µM | Potency [7] 4.98 µM and 12.3 µM | Potency [20] 49.8 µM | Potency [8] 6.27 µM and 15.5 µM | Potency [10] 55.8 µM | Potency [11] 22.2 µM and 17.4 µM | Potency [12] 22.2 µM | Potency [13] 12.5 µM

C=CCN1C[C@H](C)N([C@H](c2ccc(C(=O)N(CC)CC)cc2)c2cccc(OC)c2)C[C@H]1C
active: Potency [4] 19 µM | Potency [13] 21.3 µM
inactive: Potency [16] | activity change, positive = activation ([18]; at 42.5 µM (top of the series)) -5.94% | Potency [3] | Potency [5] | Potency [20] | Potency [10] | Potency [11] | Potency [12] | outcome [14]

CCOC(=O)c1cn2nc(OP(=S)(OCC)OCC)cc2nc1C
active: Potency [17] 34.4 µM | Potency [7] 17.4 µM
inactive: Potency [16] | activity change, positive = activation ([18]; at 92.4 µM (top of the series)) -40.1% | Potency [3] | Potency [19] | Potency [5] | Potency [6] | Potency [9] | Potency [10] | Potency [11] | Potency [12] | Potency [13] | outcome [14] | Potency [15]
